Source: article PMC5540273 (PLoS ONE, 2017)

Columns and labels:
Conditions in all cases: concentration: 1 μM, replicates: in singlicate; n = 1
[1] = test system: T1, YANK1
T1 construct: gene STK32A

[2] = test system: T2, YANK2
T2 construct: gene STK32B

[3] = test system: T3, YANK3
T3 construct: gene STK32C

[4] = test system: T4, YES
T4 construct: gene YES1

[5] = test system: T5, YSK1
T5 construct: gene STK25

[6] = test system: T6, YSK4
T6 construct: gene MAP3K19

[7] = test system: ZAK
[8] = test system: ZAP70
[9] = test system: T7, p38-alpha
T7 construct: gene MAPK14

[10] = test system: T8, p38-beta
T8 construct: gene MAPK11
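Note: KINOMEscan kinase panel screen.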

Row | Compound | %Inh [1] [%] | %Inh [2] [%] | %Inh [3] [%] | %Inh [4] [%] | %Inh [5] [%] | %Inh [6] [%] | %Inh [7] [%] | %Inh [8] [%] | %Inh [9] [%] | %Inh [10] [%]
1 | CN(C)c1cc(-c2ccc3c(N)n[nH]c3c2)nc(N)n1 [GSK2219329] | 7 | 0 | 0 | 1 | 12 | 16 | 92.5 | 0 | 0 | 0
2 | CCc1ccc(-c2ccc3c(c2)-c2nn(C)cc2S(=O)(=O)N3C)cc1 | 0 | 12 | 0 | 0 | 0 | 0 | 0 | 0 | 0 | 12
3 | COc1cc(OC)cc(-c2cc3cnc(N)nc3nc2NC(=O)NC(C)(C)C)c1 | 11 | 19 | 0 | 100 | 0 | 15 | 15 | 0 | 6 | 7
4 | Cc1c(Cn2c(C)nn3c(=O)cc(N4CCO[C@H](C)C4)nc23)cccc1C(F)(F)F [GSK2373690] | 11 | 18 | 8 | 10 | 6 | 33 | 9 | 0 | 0 | 0
5 | COc1cc(Nc2ccnc3ccc(C(F)(F)F)cc23)cc(OC)c1OC [GW577382] | 4 | 16 | 44 | 13 | 1 | 0 | 12 | 0 | 30 | 25
6 | O=C1NC(=O)C(c2ccccc2)=C1Nc1cccc(O)c1 [SB-390534] | 0 | 0 | 0 | 0 | 8 | 0 | 8 | 0 | 1 | 3
7 | CCC(=O)c1c(-c2ccccc2)c2cc(Cl)ccc2c(=O)n1Cc1ccc(C(=O)O)cc1 | 0 | 4 | 5 | 0 | 0 | 0 | 0 | 0 | 23 | 0
8 | COc1ccc(CNC(=O)NC2CCN(c3ccnc(Nc4ccc(F)cc4)n3)C2)cc1 (centres unmarked) [GSK1379706] | 12 | 0 | 0 | 0 | 25 | 0 | 0 | 20 | 44 | 0
9 | Cc1nn2c(=O)cc(N3CCOCC3)nc2n1Cc1cccc(Cl)c1Cl [GSK2342769] | 0 | 0 | 22 | 13 | 0 | 32 | 9 | 0 | 0 | 0
10 | COc1cc2ncn(-c3cc(OCc4ccncc4Br)c(C(N)=O)s3)c2cc1OC [GW854278] | 0 | 0 | 0 | 0 | 0 | 61 | 15 | 0 | 4 | 0
11 | Nc1nc(-c2ccccc2F)c(-c2ccnc3ccccc23)s1 [GW560459] | 39 | 8 | 0 | 0 | 13 | 13 | 17 | 13 | 99.8 | 0
12 | COC(=O)c1c(-c2ccccc2)c2cc(C)ccc2c(=O)n1Cc1ccccc1 | 0 | 0 | 17 | 0 | 0 | 0 | 25 | 0 | 8 | 0
13 | COc1cc(Nc2nccc(N3CCC(NC(=O)C(C)c4ccc(Cl)cc4)C3)n2)cc(OC)c1OC (centres unmarked) [GSK1379757] | 0 | 0 | 0 | 5 | 6 | 29 | 0 | 0 | 10 | 0
14 | COc1ccc(-c2coc3ccc(-c4nnc(SCc5cccc(C#N)c5)o4)cc23)cc1 | 21 | 12 | 11 | 0 | 0 | 0 | 23 | 0 | 5 | 11
15 | CCS(=O)(=O)c1ccc(OC)c(Nc2ncc(-c3ccc(F)cc3)o2)c1.Cl [GW591947] | 11 | 2 | 2 | 6 | 3 | 10 | 0 | 0 | 0 | 0
16 | O=c1cc(N2CCOCC2)nc2n(Cc3ccc(F)c(Cl)c3)ccn12 [GSK2297099] | 1 | 11 | 0 | 11 | 18 | 6 | 5 | 0 | 0 | 0
17 | Cc1ccc(Oc2ccc(Nc3ncnc4cc[nH]c34)cc2C)cn1 | 5 | 22 | 11 | 3 | 0 | 14 | 5 | 0 | 5 | 28
18 | Cn1c(=O)c(F)c(Nc2ccc(I)cc2F)c2c(=O)n(OC[C@H](O)CO)cnc21 | 0 | 10 | 0 | 0 | 0 | 0 | 19 | 0 | 13 | 11
19 | CCn1c(-c2ccoc2)nc2cnccc21 [SB-733887] | 0 | 4 | 27 | 0 | 12 | 49 | 34 | 0 | 0 | 0
20 | COc1ccc(-c2cc3c(C)nc(N)nc3n([C@H]3CC[C@H](OCCO)CC3)c2=O)cn1 | 14 | 0 | 0 | 0 | 0 | 0 | 1 | 0 | 0 | 0
21 | CC(C)(C)c1ccc(C(=O)Nc2cn3cc(-c4ccccc4)ccc3n2)cc1 | 0 | 0 | 0 | 2 | 0 | 21 | 14 | 0 | 0 | 11

Row | Compound | %Inh [1] [%] | %Inh [2] [%] | %Inh [3] [%] | %Inh [4] [%] | %Inh [5] [%] | %Inh [6] [%] | %Inh [7] [%] | %Inh [8] [%] | %Inh [9] [%] | %Inh [10] [%]
22 | O=C(Nc1n[nH]c2nc(-c3ccccc3)c(Cl)cc12)C1CC1 [SB-734909] | 17 | 0 | 0 | 0 | 0 | 85 | 14 | 10 | 24 | 39
23 | COc1cccc(C2=C(Nc3cccc(C(=O)O)c3)C(=O)NC2=O)c1 [SB-390770] | 12 | 0 | 16 | 8 | 0 | 14 | 41 | 7 | 0 | 11
24 | O=C(Nc1ccc2c(c1)OCO2)NC1CCN(c2ccnc(NCc3ccc(F)cc3)n2)CC1 [GSK1379859] | 11 | 0 | 0 | 9 | 0 | 0 | 0 | 0 | 0 | 0
25 | CCC(=O)c1c(-c2ccccc2)c2cc(Cl)ccc2c(=O)n1Cc1cc(C(=O)NC2CC2)n(C)n1 | 0 | 9 | 20 | 0 | 4 | 0 | 23 | 0 | 16 | 0
26 | CCC(=O)c1c(-c2ccccc2)c2cc(Cl)ccc2c(=O)n1Cc1cc(S(C)(=O)=O)n(CC(N)=O)n1 | 0 | 0 | 0 | 0 | 0 | 0 | 0 | 0 | 0 | 8
27 | CN1C(=O)C(Nc2ccccc2)=C(c2ccccc2)C1=O [SB-300079] | 0 | 2 | 0 | 0 | 3 | 8 | 0 | 23 | 0 | 10
28 | Nc1n[nH]c2nnc(-c3ccccc3)c(-c3ccccc3)c12 [GW554060] | 7 | 0 | 26 | 17 | 0 | 16 | 5 | 0 | 0 | 0
29 | Cl.NS(=O)(=O)c1cccc(Nc2cc(-c3ccc(F)cc3)n[nH]2)c1 [GW824645] | 0 | 0 | 0 | 0 | 8 | 0 | 0 | 0 | 0 | 0
30 | COC(=O)c1c(-c2ccccc2)c2cc(Br)ccc2c(=O)n1Cc1ccc(S(C)(=O)=O)cc1 | 0 | 6 | 36 | 0 | 4 | 13 | 32 | 0 | 17 | 9
31 | COc1cc2ncn(-c3cc(OCc4ccncc4)c(C(N)=O)s3)c2cc1OC [GSK336313] | 8 | 0 | 4 | 0 | 35 | 30 | 1 | 0 | 5 | 0
32 | Nc1ncnc2c1ncn2-c1cccc2ccccc12 [SKF-97184] | 0 | 80 | 4 | 0 | 12 | 23 | 0 | 37 | 0 | 0
33 | COc1cc2nccc(Nc3cccc(Oc4ccccc4)c3)c2cc1OC.Cl [GW284543] | 5 | 0 | 1 | 19 | 0 | 0 | 17 | 0 | 0 | 0
34 | Cc1cccc(-c2nc(Nc3ccc4c(cnn4C)c3)c3ccccc3n2)n1 [GW876731] | 0 | 0 | 32 | 0 | 0 | 42 | 0 | 14 | 10 | 7
35 | C[C@@H]1CC[C@H](C(=O)NC2CCCCC2)CN1c1cc(-c2ccc3c(N)n[nH]c3c2)nc(N)n1 [GSK2291363] | 6 | 3 | 26 | 21 | 24 | 27 | 9 | 0 | 36 | 0
36 | Cl.c1ccc(Cn2cnc3cc(Nc4ncnc5ccccc45)ccc32)cc1 [GW272142] | 0 | 0 | 18 | 7 | 0 | 29 | 0 | 21 | 0 | 0
37 | Nc1nccc2scc(-c3ccc4c(c3)CCN4C(=O)Cc3ccccc3)c12 [GSK2576924] | 10 | 9 | 0 | 5 | 0 | 36 | 0 | 0 | 0 | 0
38 | CN1C(=O)C(Nc2cc(Cl)c(O)c(Cl)c2)=C(c2ccc(Cl)cc2)C1=O [SB-404321] | 0 | 0 | 0 | 0 | 0 | 0 | 0 | 0 | 2 | 0
39 | COc1cc2ncn(-c3cc(OCCCc4ccccc4)c(C(N)=O)s3)c2cc1OC [GSK205189] | 0 | 0 | 19 | 0 | 0 | 0 | 0 | 0 | 0 | 0
40 | CCn1c(-c2nonc2N)nc2ccccc21 [SB-693162/GW549034] | 46 | 0 | 0 | 0 | 0 | 87 | 0 | 0 | 23 | 1
41 | CCCNC(=O)Nc1ccc(Oc2ncnc3ccn(C)c23)cc1 | 0 | 8 | 13 | 0 | 3 | 33 | 1 | 0 | 2 | 15
